Hit rate of the full screen: of about 5,500 compounds, about 2,000 (36%) were called active. About 18% were inconclusive and are not listed. The list shows a part of the results. A number with no mark means an inactive call. No stated cut-off is given here; in the data, active means normalized growth mostly below about 0.91 (no sharp cut-off); inconclusive means no clear call, values can overlap the other calls; inactive means mostly above about 0.92.

This assay can be described thus: chemical genetic growth profiling, strain panel (AID 1159580).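 Further: tested at 20 µM; growth read once vehicle control cultures reached saturation at 30 °C; 1 = growth at the plate median or of vehicle wells.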 The note with it: S. cerevisiae deletion strains, growth OD.
Where [1] appears, read: locus YAL013W, strain DEP1, stronger effect = lower value.
Setting [2] is: locus YGR078C, strain PAC10, stronger effect = lower value.
[3] abbreviates: locus YJR075W, strain HOC1, stronger effect = lower value.
Where [4] appears, read: locus YMR263W, strain SAP30, stronger effect = lower value.
Where [5] appears, read: locus YMR307W, strain GAS1, stronger effect = lower value.
[6] abbreviates: locus YNL153C, strain GIM3, stronger effect = lower value.
[7] abbreviates: locus YNL322C, strain KRE1, stronger effect = lower value.
Where [8] appears, read: locus YPL055C, strain LGE1, stronger effect = lower value.
[9] abbreviates: locus YPL241C, strain CIN2, stronger effect = lower value.
The mark [10] stands for this setting: locus YAL040C, strain CLN3, stronger effect = lower value.
Where [11] appears, read: locus YCL061C, strain MRC1 (second series), stronger effect = lower value.
[12] abbreviates: locus YDR363W, strain ESC2, stronger effect = lower value.
Setting [13] is: locus YER002W, strain NOP16, stronger effect = lower value.
The mark [14] stands for this setting: locus YNL175C, strain NOP13, stronger effect = lower value.
Where [15] appears, read: locus YNL197C, strain WHI3, stronger effect = lower value.
[16] abbreviates: locus YNL224C, strain SQS1, stronger effect = lower value.
Setting [17] is: locus YOR083W, strain WHI5 (second series), stronger effect = lower value.

With `CCOC(=O)CC1=Nn2c(nnc2-c2cc(Cl)cc(Cl)c2)SC1`, the normalized growth is, setting by setting: under setting [1], 0.97; (locus YBR229C, strain ROT2, stronger effect = lower value) 0.905 (active); (locus YDL101C, strain DUN1, stronger effect = lower value) 0.914; (locus YDL134C, strain PPH21, stronger effect = lower value) 0.996; (locus YDR150W, strain NUM1, stronger effect = lower value) 0.857; (locus YEL061C, strain CIN8, stronger effect = lower value) 0.934. Also, the normalized growth is 0.97 under setting [2]; 0.979 (locus YGR229C, strain SMI1, stronger effect = lower value); 0.538 (active) (locus YHR030C, strain SLT2, stronger effect = lower value); 0.927 (locus YHR087W, strain rtc3, stronger effect = lower value); 0.913 (active) (locus YJL187C, strain SWE1, stronger effect = lower value); 0.989 (locus YJR043C, strain POL32, stronger effect = lower value). The normalized growth under setting [3] is 0.811 (active); the normalized growth (locus YLR039C, strain RIC1, stronger effect = lower value) was 0.91; the normalized growth (locus YLR058C, strain SHM2 (second series), stronger effect = lower value) is 0.971; the normalized growth (locus YLR085C, strain ARP6, stronger effect = lower value) is 0.808; the normalized growth (locus YLR262C, strain YPT6, stronger effect = lower value) is 0.982; the normalized growth (locus YML094W, strain GIM5, stronger effect = lower value) is 0.823 (active). Also, the normalized growth reads like this: (locus YMR219W, strain ESC1, stronger effect = lower value) 0.955; under setting [4], 0.965; under setting [5], 0.806; under setting [6], 0.95; (locus YNL298W, strain CLA4 (second series), stronger effect = lower value) 0.823 (active); under setting [7], 0.977. For the same molecule, the normalized growth was 0.914 (locus YNR030W, strain Alg12, stronger effect = lower value); 0.864 under setting [8]; 1.01 under setting [9]; 0.714 (locus YPR135W, strain CTF4, stronger effect = lower value).

With `C=CCN1CC[C@]23CCCCC2[C@H]1Cc1ccc(O)cc13` (stereo not given in full), the normalized growth under setting [1] was 1.02; the normalized growth under setting [10] was 1.01; the normalized growth under setting [11] is 1.01; the normalized growth under setting [12] was 1.02; the normalized growth under setting [13] is 1; the normalized growth under setting [2] was 0.995. The normalized growth is 0.999 under setting [3]; 1.01 under setting [5]; 1.02 under setting [6]; 1.01 under setting [14]; 0.997 under setting [15]; 0.988 under setting [16]. Moreover, the normalized growth under setting [17] is 1.01.

On to `C=CCN1CCC23c4c5ccc(O)c4O[C@H]2C(=O)CC[C@@]3(O)C1C5` (stereo not given in full), for which the normalized growth by setting is: under setting [1], 1.01; under setting [10], 1; under setting [11], 1; under setting [12], 1.01; under setting [13], 0.994; under setting [4], 0.998. The normalized growth under setting [5] is 0.998; the normalized growth under setting [14] is 0.997; the normalized growth under setting [15] is 1.01; the normalized growth under setting [16] is 1.01; the normalized growth under setting [7] is 1.01; the normalized growth under setting [17] is 1. Moreover, the normalized growth runs as follows: under setting [8], 1.02; under setting [9], 1.

These data come from PubChem BioAssay AID1159580 (chemical genetic matrix, 2015).
